Assay outcomes (PubChem BioAssay)
The list is not random: actives were taken first. Their share in the collection is about 2%.
VLA-4 inh: inhibition in a human VLA-4 binding assay; inhibition, % (about 7 µM as worked out from the volumes in the protocol); 330,000 tested, 0.2% active; VLA-4 expressing cells, ligand binding flow cytometry; P13612; AID 2557; in the data active means inhibition above about 50%
PG9 binder: PG9 antibody binding by small molecule | inhibition, % at 6.7 µM | AID 624416 | 360,000 tested, 0.43% active | TR-FRET gp120-PG9 antibody binding; in the data active means inhibition above about 8.5%
ABCB6 inh MLPCN: human ABCB6 transporter inhibition; AID 602162; 360,000 tested, 0.19% active; Q9NP58; fluorescence ratio to DMSO, % at 10 µM; K562-ABCB6 porphyrin accumulation, flow cytometry, 1 h; stronger effect = lower value;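 active means fluorescence ratio to DMSO below 75%, the collection mean minus 3 SD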;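 further: signal is porphyrin accumulated inside mitochondria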
Target sequence (Q9NP58 whole entry, looked up): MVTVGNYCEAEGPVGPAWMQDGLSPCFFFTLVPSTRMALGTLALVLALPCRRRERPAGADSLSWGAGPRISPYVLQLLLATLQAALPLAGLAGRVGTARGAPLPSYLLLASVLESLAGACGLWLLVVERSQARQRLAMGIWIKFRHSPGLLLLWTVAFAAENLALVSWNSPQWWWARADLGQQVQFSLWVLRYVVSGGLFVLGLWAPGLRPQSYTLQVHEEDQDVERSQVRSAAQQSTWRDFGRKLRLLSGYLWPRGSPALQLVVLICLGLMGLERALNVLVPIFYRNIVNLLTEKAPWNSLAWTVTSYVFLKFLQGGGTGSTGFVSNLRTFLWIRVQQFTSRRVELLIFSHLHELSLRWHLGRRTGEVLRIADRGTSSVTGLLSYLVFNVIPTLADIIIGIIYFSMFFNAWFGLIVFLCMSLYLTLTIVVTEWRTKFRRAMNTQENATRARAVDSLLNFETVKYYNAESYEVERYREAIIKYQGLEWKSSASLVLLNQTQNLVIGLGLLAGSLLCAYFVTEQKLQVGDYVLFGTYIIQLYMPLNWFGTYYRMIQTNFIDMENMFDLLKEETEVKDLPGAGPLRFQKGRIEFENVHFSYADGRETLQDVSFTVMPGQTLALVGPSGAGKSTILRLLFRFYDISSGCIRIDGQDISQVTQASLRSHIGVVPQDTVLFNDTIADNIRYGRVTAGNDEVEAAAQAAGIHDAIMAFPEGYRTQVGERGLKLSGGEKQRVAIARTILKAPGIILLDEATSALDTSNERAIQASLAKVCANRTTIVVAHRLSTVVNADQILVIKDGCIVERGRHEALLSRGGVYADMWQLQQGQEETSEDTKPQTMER
Granule exo inh: lytic granule exocytosis inhibition | TALL-104 LAMP-1 surface exposure, flow cytometry; cells stimulated with thapsigargin and PMA | inhibition, % at 10 µM | 360,000 tested, 0.66% active | AID 651702;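 active means inhibition above about 55%, limit read from the data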
NR1D1 modulator: modulates human Rev-erb alpha binding to DNA | P20393 | Rev-erbα–FITC-DNA binding, fluorescence polarization, 90 min | activity, % at 10 µM | 370,000 tested, 0.79% active | AID 1259318;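 active means activity above about 14%, limit read from the data; passing the limit was not always enough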
Exocytosis CP01: lytic granule exocytosis inhibition; shares compounds with Granule exo inh; TALL-104 cells, LAMP-1 externalization, flow cytometry; stimulated with PMA plus thapsigargin; inhibition, % at 10 µM; 1,500 tested, 11% active; in the data active means inhibition above about 60%
Numbers stand for hits; n = inactive; x = no result shown; ! = repeats disagree.

SMILES	VLA-4 inh	PG9 binder	ABCB6 inh MLPCN	Granule exo inh	NR1D1 modulator	Exocytosis CP01
CCOC(=O)C1(CCOc2ccccc2)CCN(Cc2cccc(OC)c2O)CC1	n	n	n	69.4	n	n
Cc1ccc(NC(=O)c2sc3nc(C)cc(C)c3c2N)cc1	n	n	n	n	n	x
Cc1cc(C)c(-c2cc(C(=O)Nc3c(C)n(C)n(-c4ccccc4)c3=O)[nH]n2)c(O)c1	n	n	n	n	n	x
CCCCCc1c(-c2ccc(Cl)cc2)ncn1CCc1ccccc1OC	x	n	n	n	n	x
O=c1c2c3nc4ccccc4nc3n(CC3CCCO3)c2ncn1CCc1ccccc1 (configuration not stated)	n	n	n	n	n	x
COC(=O)C1(C)CCc2cc(OC)ccc2C1=O (configuration not stated)	n	n	n	n	n	x
Cc1ccc(C)c(CN2C(=O)CSc3ccc(C(=O)NCC(C)CN4CCC(C)CC4)cc32)c1 (configuration not stated)	n	n	n	76.9	n	n
COC(=O)[C@]12C[C@H](CC(=O)NCc3cccc(C(F)(F)F)c3)C(=O)N(CCC3=CCCCC3)C1=C[C@H](C(C)(C)C)O[C@@H]2C	x	n	x	x	n	x
CC1=C(C(=O)OCc2ccccc2)C(c2ccc(Cl)cc2Cl)NC(=O)N1CCCC(=O)O (configuration not stated)	n	x	n	75.4	x	n
CCCCCC/C=C/c1ccc([C@H]2[C@H]3C=CC[C@@H](C)[C@@H]3C(=O)N2Cc2ccccc2)c(F)c1	n	n	n	n	n	x
CCCCCCSc1cccc(-c2nc3ccccn3c2NCc2ccccc2)c1	n	n	n	58.2!	n	95.4
COc1cc(NC(=O)c2c(-c3ccccc3Cl)noc2C)c2ncccc2c1	n	n	n	82	n	n
N#Cc1cccc(CNCC(=O)N2CCC3(CC2)OCCO3)c1	x	x	x	x	n	x
OC(CN1CCN(c2cccc(Cl)c2)CC1)c1ccccc1 (configuration not stated)	n	n	n	n	n	x
CCOC(=O)C1=NOC(C(C)=O)(C(=O)N2CCOCC2)C1 (configuration not stated)	x	x	x	x	n	x
Cc1c(CN2CCC(CO)(CCOc3ccccc3)CC2)[nH]c2c(Cl)cccc12	n	n	n	92.2	n	n
CC(Cl)C(=O)N1CCC(C(=O)NC2CCCc3ccccc32)CC1 (configuration not stated)	x	x	x	x	n	x
COC(=O)c1cc2c(c3c4cc(OC)ccc4n(S(=O)(=O)c4cccc(C)c4)c13)C(=O)N(Cc1ccccc1OC)C2	x	n	x	x	n	x
Cc1ccccc1N1CCN(C(=O)NCc2cccc(Cl)c2)CC1	n	n	n	85.6	n	n
CCN(Cc1ccc(C#CCCO)cc1)CC1CCCN(CCc2cccc(F)c2)C1 (configuration not stated)	n	n	n	88.2	n	n
CCN(CC(=O)NC(c1ccccc1)c1ccccc1)Cc1nc2ccccc2c(=O)[nH]1	n	n	n	n	n	x
COc1ccc(OC)c(CN2C(=O)c3ccnn3CC2(C)c2nnnn2C2CCCC2)c1 (configuration not stated)	x	x	x	x	n	x
Cc1cc2oc(=O)cc(CN(C)Cc3ccccc3)c2cc1C(C)C	n	n	n	69	n	n
CCOc1ccccc1C(=O)Nc1ccc(C(=O)c2ccccc2)cc1	n	n	n	60	n	n
O=C(CCn1c(=S)[nH]c2cc3c(cc2c1=O)OCO3)NCc1ccccc1Cl	n	n	n	n	n	x
SMILES	VLA-4 inh	PG9 binder	ABCB6 inh MLPCN	Granule exo inh	NR1D1 modulator	Exocytosis CP01
CCOC(=O)c1cc(-c2ccccc2)sc1NC(=O)C(C)OC(=O)c1ccncc1 (configuration not stated)	n	n	n	n	n	x
Cc1c(NC(=O)c2ccc(Cl)c(S(=O)(=O)N3CCCCC3)c2)c(=O)n(-c2ccccc2)n1C	n	n	n	n	n	x
O=C(NCCCN1CCOCC1)c1ccc(/C=C2\Oc3ccccc3N(Cc3ccccc3F)C2=O)cc1	n	n	n	62.9	n	n
COc1cc(C(=O)Nc2ccc3c(c2)Cc2ccccc2-3)cc(OC)c1OC	n	n	n	n	n	x
Cc1ccsc1CN(C)CC(=O)Nc1ccc([N+](=O)[O-])cc1Cl	n	n	n	99	n	n
Cn1c(=O)cc(OCCCC(=O)Nc2cc(-c3ccncc3)ccn2)c2ccccc21	x	x	x	x	n	x
CN(Cc1ccc(C#CCCO)cc1)CC1CCCN(CCc2ccc(Cl)cc2)C1 (configuration not stated)	n	n	n	69.6	n	n
C[C@@H](NS(=O)(=O)c1c(F)cccc1F)c1ccccc1	x	n	x	x	n	x
O=C(CCl)Nc1cccc(Oc2ccccc2)c1	n	n	n	n	n	x
CCC[C@H]1[C@@H](NC(=O)c2cccc(C)c2)CC[C@@]23CCCN2C(=O)CCC[C@@H]13	x	x	x	x	n	x
CCCCc1c(-c2ccccc2OC)ncn1Cc1ccc(OC)c(Cl)c1	x	n	x	x	n	x
Cc1cc(N2CCC(C)CC2)c(F)cc1[N+](=O)[O-]	n	n	n	n	n	x
Clc1cccc(CSc2ncnc3sc4c(c23)CCCC4)c1	x	x	x	x	n	x
O=C(N[C@H](C(=O)N1CCC[C@H]1C(=O)NCc1ccccc1)C1CCCCC1)c1ccc(Cl)c(Cl)c1	x	n	x	x	n	x
CCOc1ccccc1CN1CCN(CCCc2ccccc2)CC1CCO (configuration not stated)	n	n	n	62.8	n	n
CCOc1cccc(CN2CCCC(C(=O)c3cc(Cl)ccc3OC)C2)c1O (configuration not stated)	n	n	n	80	n	n
CCCCCc1c(-c2ccc(OC)cc2)ncn1CCc1ccccc1OC	x	n	n	67.7	n	n
CC(C)CCNC(=O)C1CC2Cn3c(nc4cc(Cl)c(Cl)cc43)C2N1C (configuration not stated)	n	n	n	62	n	n
Fc1cccc(Cl)c1C1Nc2cccc3cccc(c23)N1	n	n	n	n	n	x
CCOC(=O)c1cc(-c2ccccc2)sc1NC(=O)C(C)C	n	n	n	n	n	x
COc1ccccc1C(=O)N/C(=C\c1cn(C)c2ccccc12)C(=O)NCCCn1ccnc1	n	n	n	67.4	n	n
O=C(CC12CC3CC(CC(C3)C1)C2)NCO	n	n	n	n	n	x
CCCCc1c(-c2ccc(OC)cc2)ncn1CCc1ccccc1OC	x	n	n	82.3	n	n
COC(=O)/C=c1/sc2nc3ccccc3n2c1=O	n	n	n	n	n	x
O=C(CCCc1ccccc1)Nc1cccc([N+](=O)[O-])c1	n	n	n	57	n	n
CCOC(=O)C1(CCOc2ccccc2)CCN(Cc2ccc3c(c2)OCCO3)CC1	n	n	n	82.7	n	n
Clc1cccc(Cl)c1C1Nc2cccc3cccc(c23)N1	n	n	n	85	n	n
CCCCCC/C=C/c1ccc(OC)c([C@H]2[C@H]3C=CC[C@@H](C)[C@@H]3C(=O)N2Cc2ccccc2)c1	n	n	n	67	n	n
